Consider six molecules from PubChem BioAssay AID504883 (The Scripps Research Institute Molecular Screening Center, 2011).

Activity calls are given as the source filed them.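 The calls were made as follows: active = EC50 at or below 10 µM; inactive = EC50 above 10 µM.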 Where only a bound is given, the exact number is not on record here.

The term EC50 denotes the concentration needed to bring the measured effect to its halfway point.

A short description of this experiment: FP signal increase by Cy5-IP20 peptide alone, dose response, artefact control for PKA-R1A complex activator project, biochemical, fluorescence polarization, 1536-well HTS (AID 504883). Particulars: fluorescence polarization artifact counterscreen. On the technique in general: Fluorescence polarisation rises when a labelled molecule tumbles more slowly, as on binding a larger partner.
As to `Nc1ncnc2c1nc(Br)n2[C@@H]1O[C@@H]2COP(=O)(O)O[C@H]2[C@H]1O`, the EC50 was > 114 µM (inactive).
With `Nc1ncnc2c1nc(Sc1ccc(Cl)cc1)n2[C@@H]1O[C@@H]2COP(=O)(O)O[C@H]2[C@H]1O`, the EC50 is > 114 µM (inactive).
Next, `Nc1nc2c(nc(Br)n2[C@@H]2O[C@@H]3COP(=O)(O)O[C@H]3[C@H]2O)c(=O)[nH]1`: > 114 µM (inactive); `CCOP1(=O)OCC2OC(n3cnc4c(N)ncnc43)C(O)C2O1` (stereo unspecified): > 114 µM (inactive).
Next, `CCCC(=O)Nc1ncnc2c1ncn2[C@@H]1O[C@@H]2OP(=O)(O)OC[C@H]2[C@H]1OC(=O)CCC`: > 114 µM (inactive); `CCCC(=O)Nc1ncnc2c1ncn2[C@@H]1O[C@@H]2COP(=O)(O)O[C@H]2[C@H]1OC(=O)CCC`: > 114 µM (inactive).
